LDHA block = LDHA (human) enzyme inhibition | purified LDHA, NADH/diaphorase-resazurin fluorescence; active compounds read low | activity change, % (values are at about 110 or 230 µM) | P00338 | AID 1347041 | 0.15% of 480,000 active; in the data active = activity change below about -30%; inconclusive = mostly about -25% to -30%;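 note: plate controls were DMSO wells for no effect and wells without enzyme for full effect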
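Human LDH5 (2 nM) was incubated with 0.06 mM NADH and 0.2 mM pyruvate for 5 min at room temperature in Tris pH 7.4. Remaining NADH was coupled through diaphorase/resazurin, and resorufin fluorescence was read at 0 and 20 min.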
FUS yeast rescue = suppressors of FUS proteinopathy in yeast. Potency, µM (top dose mostly 76.6 µM), hits mostly activators. 0.24% of 390,000 active. S. cerevisiae FUS-expressing, growth rescue, OD600, 24 h. AID 1347120;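 note: potency is the fitted concentration of half-maximal effect; plate controls were DMSO vehicle for no effect and reference control for full effect; nearly all actives have a fitted effect of over 55% in size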
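S. cerevisiae expressing FUS from galactose induction served as the toxicity model. Growth after 24hr at 30C, read as absorbance at 600 nm, indicates suppression of toxicity; compounds dosed at several concentrations.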
Abeta yeast res = A-beta toxicity reversal in yeast; 0.063% of 410,000 active; AID 1347071; Potency, µM (series often up to 46.1 µM), hits mostly activators; yeast expressing A-beta42, growth rescue, OD600, 48 h; response scale: 0% DMSO, 100% iron-clioquinol control; note: potency is the fitted concentration of half-maximal effect; nearly all actives have a fitted effect of over 55% in size
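Growth rescue measured by 600 nm absorbance after 48 h yeast culture at 30 C with compound. Values normalized between DMSO and an equimolar ferric chloride plus clioquinol control.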
aSyn rescue = alpha-synuclein toxicity inhibition in yeast. Yeast expressing alpha-synuclein, growth rescue, BacTiter-Glo, 24 h. AID 652106. Potency, µM (doses to about 46.1 µM), for inactives: at the highest dose growth rescue (activation), hits mostly activators. 0.14% of 370,000 active; note: potency is the fitted concentration of half-maximal effect; % of control where 0% means no effect; nearly all actives have a fitted effect of over 65% in size
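Screening used galactose-induced yeast with toxic alpha-synuclein levels, exposed to compound for 24 hr at 30 deg C. Cell growth, read with BacTiter-Glo luminescence, gave the measured signal.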
PTHR1 ag = PTHR1 (human) receptor agonism. AID 743266. Q03431. HEK293 GP2 PTHR1 cells, GloSensor cAMP luminescence, 1 h. 0.075% of 410,000 active. Potency, µM (doses to about 115 µM), for the others: at the top dose activation, hits mostly activators; note: potency is the fitted concentration of half-maximal effect; nearly all actives have a fitted effect of over 55% in size
Target sequence (Q03431 whole entry, looked up): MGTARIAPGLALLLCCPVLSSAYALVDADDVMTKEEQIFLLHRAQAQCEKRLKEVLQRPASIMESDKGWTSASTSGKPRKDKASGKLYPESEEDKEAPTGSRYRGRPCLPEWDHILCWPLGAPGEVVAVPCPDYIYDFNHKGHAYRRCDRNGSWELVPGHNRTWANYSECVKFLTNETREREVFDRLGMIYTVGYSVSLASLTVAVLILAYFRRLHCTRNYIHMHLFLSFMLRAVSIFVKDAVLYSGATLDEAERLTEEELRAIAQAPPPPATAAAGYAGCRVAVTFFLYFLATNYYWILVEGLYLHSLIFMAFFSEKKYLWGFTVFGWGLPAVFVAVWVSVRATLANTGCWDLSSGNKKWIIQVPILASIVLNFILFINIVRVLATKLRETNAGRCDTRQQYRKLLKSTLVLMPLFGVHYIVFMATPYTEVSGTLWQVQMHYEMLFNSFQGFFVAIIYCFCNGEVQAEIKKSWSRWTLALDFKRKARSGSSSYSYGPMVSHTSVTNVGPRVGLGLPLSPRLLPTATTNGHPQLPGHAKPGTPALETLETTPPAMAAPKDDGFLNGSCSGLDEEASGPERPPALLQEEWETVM
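HEK-293-derived GP2 cells expressing PTHR1 and a GloSensor cAMP reporter, 3,000/well, plated overnight, given luciferin plus IBMX (each 0.5 mM as added) for 1 h at 37 °C, then compound for 1 h at 37 °C. Luminescence was read after 15 min at room temperature.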
TDP-43 yeast inh = TDP-43 toxicity inhibition in yeast. AID 652104. TDP-43 expressing yeast growth rescue, BacTiter-Glo, 24 h. 1.8% of 410,000 active. Potency, µM (highest dose often 46.1 µM), for inactives: at the top dose growth rescue (activation), usual class: activators; note: potency is the fitted concentration of half-maximal effect; % of control where 0% means no effect; nearly all actives have a fitted effect of over 50% in size
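Readout is BacTiter-Glo luminescence of cell growth, so inhibitors register as activators. TDP-43-expressing yeast at OD600=0.02 in galactose medium, after raffinose pregrowth to mid-log, were incubated with compound for 24 hr at 30 deg C.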
Active calls of the source: *; i = inactive; ? = inconclusive; · = not tested or not shown; [ ] = remark or other dose. Rows were chosen to be rich in hits. Some 1.9% of all compounds tested hit in one or more screens of this group. Unless noted, calls come from the whole dose curve; as a rule, active = well fitted curve in the direction sought with a large enough effect; inconclusive = small, poorly fitted or top-dose-only effect, or another doubt; inactive = no such curve, though single readings can be large; an effect the other way counts as inactive or inconclusive.

SMILES	LDHA block	FUS yeast rescue	Abeta yeast res	aSyn rescue	PTHR1 ag	TDP-43 yeast inh
O=C(Nc1ccc(C(F)(F)F)cc1Cl)c1ccc(Cn2cc(Br)cn2)o1	7	i	i	4%	-5%[57.5 µM]	?
O=C(NCc1ccc(C(F)(F)F)cc1)c1cccc2c(-c3ccc(F)c(F)c3)coc12	-2	i	i	10%	-62%	0%
CCOC(=O)CSc1nc2sc(C)c(C)c2c(=O)n1C	-1	i	i	0%	-6%[57.5 µM]	11µM*
Cc1ccc(OCc2nc3ccccc3n2C(C)C(=O)Nc2c(C)cccc2C)cc1 (stereo not given)	1	i	i	14%	11%	25µM*
Oc1ccccc1/C=N/Nc1cccc2cccnc12	11	i	i	-17%	-14%[57.5 µM]	18µM*
Fc1ccc(-c2ccn[nH]2)cc1	0	·	·	·	·	·
Nc1ccc2c(c1)Cc1cc(N)c(Br)cc1-2	-2	·	i	3%	-24%	20%
COc1ccc(NC(=O)C2Cc3c(-c4ccc(Cl)cc4)ccnc3O2)cn1 (stereo not given)	-3	i	i	14%	-23%	35µM*
CCn1c(SCC(=O)N(C)Cc2ccc(-c3ccc(Cl)cc3)o2)nnc1C1CC1	5	·	·	·	·	·
O=C(Nc1nccs1)c1ccc(-c2ccc(F)c(Cl)c2)o1	-4	i	i	-10%	-13%	13µM*
COc1ccc(-c2nc(C)c(CCNC(=O)c3c(F)cccc3F)s2)cc1	0	i	i	-1%	-2%	10µM*
COc1ccc(Cl)cc1NC(=O)COC(=O)C1CCCCC1	1	i	?	1%[1.84 µM]	i	13µM*
CCOC(=O)N1CCN(c2nc(C)c3c(n2)CC(C)CC3=O)CC1 (stereo not given)	-8	i	i	1%	-9%[57.5 µM]	20µM*
O=C(O)c1ccc(N=C2SCC(=O)N2Cc2ccccc2)cc1	1	i	i	25%	i	?
Cc1ccc(S(=O)(=O)Nc2ccc(SC(F)F)cc2)c(C)c1	4	·	i	18µM*	i	-65%
N#CCSc1nnc(COc2cccc3ccccc23)n1-c1ccccc1	-1	i	i	0%	i	20µM*
O=C1C(=Cc2cccc(Cl)c2)CCc2ccccc21	3	i	i	-22%	-56%	20µM*
CC(C)c1nnc(NC(=O)c2nc(S(=O)(=O)Cc3ccccc3)ncc2Cl)s1	3	i	i	13%	-20%	8.9µM*
CCCn1nc(C(=O)Nc2cc(S(=O)(=O)N3CCCCC3)ccc2C)c2ccccc2c1=O	11	·	·	·	·	·
CCc1nnc(NC(=O)c2cc(OC)c(OC)cc2OC)s1	-25	·	·	·	·	·
COc1cccc(-n2c(SCC(N)=O)nc3c(c2=O)C2(CCCC2)Cc2ccccc2-3)c1	-7	·	·	·	·	·
COc1ccc(OC)c(NC(=O)CCc2c(C)c3ccc(OC)c(C)c3oc2=O)c1	1	·	·	·	·	·
O=C(N=c1ccn(-c2nc3ccccc3nc2NS(=O)(=O)c2ccccc2)cc1)c1ccccc1Cl	-5	25µM*	·	-1%	-17%	7%
COc1ccccc1CNc1nc(Oc2cccc(F)c2)c2sccc2n1	-3	?	i	8%	0%	35µM*
Cc1ccc(NC(=O)COc2ccccc2C#N)cc1S(=O)(=O)N1CCCCCC1	1	i	i	0%[1.84 µM]	-23%	28µM*
SMILES	LDHA block	FUS yeast rescue	Abeta yeast res	aSyn rescue	PTHR1 ag	TDP-43 yeast inh
OC(CNC/C=C/c1ccccc1)c1ccccc1 (stereo not given)	-4	·	·	·	·	·
O=C(OCc1nc2ccsc2c(=O)[nH]1)c1ccc(Cl)s1	4	i	i	1%	i	18µM*
CC(N(C)CC(=O)NC(C)(C#N)C1CC1)C(C)(C)C (stereo not given)	2	·	·	·	·	·
O=C(Nc1ccc(Br)c(C(F)(F)F)c1)c1ccccc1	1	·	i	-26%	-41%	8.9µM*
Fc1ccc(/C=C2\CCCC3=C2N=C2SC=C(c4ccccc4)N2C3c2ccc(F)cc2)cc1 (stereo not given)	0	·	·	·	·	·
CNC(=O)NC(=O)CN(C)C1CCCCCC1	8	·	·	·	·	·
Cc1ccc2[nH]c(C(=O)N3CCCC(Nc4ccc(F)cc4)C3)cc2c1 (stereo not given)	2	?	i	24%	i	22µM*
COc1cc2c(cc1OC)C(C)N(C(=O)c1cccc([N+](=O)[O-])c1)CC2 (stereo not given)	-4	i	i	22µM*	i	13µM*
Cc1c(Cl)ccc2sc(N3CCN(C(=O)CS(=O)(=O)c4ccccc4)CC3)nc12	2	?	13µM*	·	-21%	18µM*
CCOC(=O)C1CCN(C(c2cc3ccc(C)c(C)c3[nH]c2=O)c2nnnn2C2CCCCC2)CC1 (stereo not given)	3	35µM*	i	13%	-24%[57.5 µM]	0%
Oc1sc(C=Nc2ccc(F)cc2)c2ccccc12	-6	i	i	0%	-7%[57.5 µM]	0.63µM*
Cc1ccc(NS(=O)(=O)c2c(C)nc3sccn3c2=O)cc1Cl	-18	·	·	·	·	·
COc1ccc(NC(=O)CC2C(=O)N(c3ccc(OC)cc3)C(=O)N2C2CCCCC2)cc1 (stereo not given)	1	i	i	·	i	15%
O=C(CSc1nnc(-c2ccco2)c(-c2ccco2)n1)Nc1ccccc1	10	22µM*	i	-1%	i	9%
O=[N+]([O-])c1ccc(CNc2cccc(Cl)c2)s1	-1	i	i	?	i	18µM*
O=C(CCn1c(=O)oc2ccccc21)Nc1nc2ccccc2s1	-3	i	i	6%	-33%	28µM*
COc1ccccc1C(=O)Nc1ccc(Br)cc1C	-2	i	i	4%	-74%	18µM*
CCN(CC)C(=O)CSc1n[nH]c(=O)c2cc(-c3ccc(OC)c(OC)c3)nn12	-25	·	·	·	·	·
O=C(NCCc1ccc(OC(F)F)cc1)c1nn(Cc2ccccc2)c(=O)c2ccccc12	30	·	·	·	·	·
COc1ccc(S(=O)(=O)N2CCCCC2)cc1NC(=S)Nc1cccc(Cl)c1C	-11	2.8µM*	i	1%	-5%	-6%
CS(=O)(=O)Nc1cccc(NC(=O)c2ccc(-c3ccc(F)c(F)c3)c3ccoc23)c1	-7	?	i	0%	i	0%
Cc1ccc(NC(=S)NCc2ccccn2)cc1	-6	i	i	1%	16µM*	12%
N#C/C(=C/c1ccc(OC(F)F)cc1)c1nc2ccccc2[nH]1	-3	·	·	·	·	·
Cc1nn(-c2ccccc2)c2c1N(CCCC(=O)NCc1ccc(OC(C)C)cc1)C(=O)CS2	-7	i	i	·	-30%	28µM*
CCc1sc(C(=O)Nc2nc(C)cs2)cc1C	0	i	i	-24%	i	20µM*

Screens as filed in PubChem.
